# From PubChem BioAssay
# A number with no mark means an inactive call. For some assays here: Measured potencies and affinities stand elsewhere. Calls of active or inactive are those of the source. Unless noted, the rule behind the calls is not given here.
# Tests used:
# [1] = antimalarial activity against Dd2 strain (AID 2302;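 active = growth inhibition above 50% at the single 2 µM test dose, taken to imply half-maximal potency below 2 µM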;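 note: 0% = DMSO untreated growth and 100% = chloroquine plus artemisinin killed control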); settings: P. falciparum Dd2 in RBCs, LDH growth readout, 72 h; at 2 µM; active compounds read high
# [2] = HepG2 cytotoxicity, primary screen, cytotoxicity control for P. falciparum antimalarial project, cell-based, ATP luminescence (AID 2303;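 active = inhibition above 50%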;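 note: 0% = DMSO wells and 100% = digitonin-killed cells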); settings: HepG2 viability, 24-48 h, at 10 µM, active compounds read high
# [3] = target: L-lactate dehydrogenase (Plasmodium falciparum (isolate CDC / Honduras)) (UniProt Q27743); assay: PfLDH activity inhibition – cell lysate, 3D7 strain, counter-screen for P. falciparum growth inhibition project (AID 2304);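 note: 0% = vehicle and 100% = reference inhibitor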; settings: P. falciparum 3D7 crude extract, LDH APAD/NBT absorbance; at 2 µM; active compounds read high
# Chain of L-lactate dehydrogenase (Plasmodium falciparum (isolate CDC / Honduras)) (Q27743 whole entry, looked up): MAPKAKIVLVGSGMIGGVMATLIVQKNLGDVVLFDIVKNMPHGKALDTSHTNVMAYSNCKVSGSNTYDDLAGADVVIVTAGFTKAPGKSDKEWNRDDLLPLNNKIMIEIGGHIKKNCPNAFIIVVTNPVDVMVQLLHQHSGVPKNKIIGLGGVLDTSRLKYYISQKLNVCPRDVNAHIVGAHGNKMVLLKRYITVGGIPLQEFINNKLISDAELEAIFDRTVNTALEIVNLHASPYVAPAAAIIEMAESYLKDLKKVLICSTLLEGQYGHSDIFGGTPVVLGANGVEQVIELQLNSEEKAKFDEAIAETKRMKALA
# [4] = inhibition of 3D7 malaria parasite growth – strain 3D7 (AID 2306);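 note: 0% = DMSO wells and 100% = chloroquine plus artemisinin control wells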; settings: P. falciparum 3D7 erythrocytic growth, LDH absorbance, 72 h; at 2 µM; active compounds read high
# [5] = target: Calcium-dependent protein kinase 1 (Plasmodium falciparum (isolate 3D7)) (UniProt P62344); assay: PfCDPK1 kinase inhibitors, biochemical, TCAMS library (AID 1159585; cut-off not given, nearly all actives have IC50 up to about 0.98 µM;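 note: inhibitors leave more ATP so luminescence rises with inhibition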); settings: recombinant PfCDPK1, Kinase-Glo ATP depletion luminescence
# Chain of Calcium-dependent protein kinase 1 (Plasmodium falciparum (isolate 3D7)) (P62344 whole entry, looked up): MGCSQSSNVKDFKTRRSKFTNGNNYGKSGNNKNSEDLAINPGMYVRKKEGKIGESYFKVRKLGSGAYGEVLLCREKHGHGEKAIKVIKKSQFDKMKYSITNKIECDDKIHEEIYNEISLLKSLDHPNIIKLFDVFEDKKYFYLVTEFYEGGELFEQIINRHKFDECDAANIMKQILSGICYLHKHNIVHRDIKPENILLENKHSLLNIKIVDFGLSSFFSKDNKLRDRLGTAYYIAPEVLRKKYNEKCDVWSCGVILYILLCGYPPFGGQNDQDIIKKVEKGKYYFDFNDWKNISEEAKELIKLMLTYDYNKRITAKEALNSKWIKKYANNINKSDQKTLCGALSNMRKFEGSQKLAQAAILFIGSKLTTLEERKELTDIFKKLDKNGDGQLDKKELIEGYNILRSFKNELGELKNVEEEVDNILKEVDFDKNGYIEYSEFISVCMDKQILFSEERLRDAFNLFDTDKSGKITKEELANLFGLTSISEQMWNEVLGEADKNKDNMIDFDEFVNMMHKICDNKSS
# [6] = target: Plasmodium falciparum protein kinase 6 (PK6, PF3D7_1337100) (UniProt Q8IDW1); assay: PfPK6 kinase inhibitors, biochemical, TCAMS library (AID 1159586); settings: recombinant PfPK6, Kinase-Glo ATP depletion luminescence
# Chain of Plasmodium falciparum protein kinase 6 (PK6, PF3D7_1337100) (Q8IDW1 1-305): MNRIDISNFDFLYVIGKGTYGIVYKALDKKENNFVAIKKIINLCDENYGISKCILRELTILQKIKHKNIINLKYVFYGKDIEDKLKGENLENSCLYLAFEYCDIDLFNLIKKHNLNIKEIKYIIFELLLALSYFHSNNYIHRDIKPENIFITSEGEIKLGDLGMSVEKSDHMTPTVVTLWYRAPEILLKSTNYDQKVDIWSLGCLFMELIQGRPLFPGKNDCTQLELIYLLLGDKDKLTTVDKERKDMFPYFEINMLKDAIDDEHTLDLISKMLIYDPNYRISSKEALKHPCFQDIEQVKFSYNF
# [7] = target: Protein kinase 7 (PK7), Plasmodium falciparum 3D7 (PF3D7_0213400) (UniProt Q7YTF7); assay: inhibition of Plasmodium PK7 catalytic activity – biochemical, TCAMS antimalarial set, Kinase-Glo luminescence (AID 1159587); settings: recombinant PfPK7, Kinase-Glo ATP depletion luminescence
# Chain of Protein kinase 7 (PK7), Plasmodium falciparum 3D7 (PF3D7_0213400) (Q7YTF7 1-343): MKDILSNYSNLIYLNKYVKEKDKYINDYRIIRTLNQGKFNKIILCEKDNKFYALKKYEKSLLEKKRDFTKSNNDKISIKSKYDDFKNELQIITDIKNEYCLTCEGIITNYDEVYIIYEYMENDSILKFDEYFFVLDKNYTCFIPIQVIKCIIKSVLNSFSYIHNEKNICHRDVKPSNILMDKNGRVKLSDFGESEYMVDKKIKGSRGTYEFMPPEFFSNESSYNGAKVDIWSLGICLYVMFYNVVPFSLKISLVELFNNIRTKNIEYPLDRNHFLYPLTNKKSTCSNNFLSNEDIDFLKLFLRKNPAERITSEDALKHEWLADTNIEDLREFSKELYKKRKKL
# [8] = target: Calcium-dependent protein kinase 4 (Plasmodium falciparum (isolate 3D7)) (UniProt Q8IBS5); assay: PfCDPK4 kinase inhibitors, biochemical, TCAMS library (AID 1159588; cut-off not given, nearly all actives have IC50 up to about 0.91 µM); settings: recombinant PfCDPK4, Kinase-Glo ATP depletion luminescence
# Chain of Calcium-dependent protein kinase 4 (Plasmodium falciparum (isolate 3D7)) (Q8IBS5 whole entry, looked up): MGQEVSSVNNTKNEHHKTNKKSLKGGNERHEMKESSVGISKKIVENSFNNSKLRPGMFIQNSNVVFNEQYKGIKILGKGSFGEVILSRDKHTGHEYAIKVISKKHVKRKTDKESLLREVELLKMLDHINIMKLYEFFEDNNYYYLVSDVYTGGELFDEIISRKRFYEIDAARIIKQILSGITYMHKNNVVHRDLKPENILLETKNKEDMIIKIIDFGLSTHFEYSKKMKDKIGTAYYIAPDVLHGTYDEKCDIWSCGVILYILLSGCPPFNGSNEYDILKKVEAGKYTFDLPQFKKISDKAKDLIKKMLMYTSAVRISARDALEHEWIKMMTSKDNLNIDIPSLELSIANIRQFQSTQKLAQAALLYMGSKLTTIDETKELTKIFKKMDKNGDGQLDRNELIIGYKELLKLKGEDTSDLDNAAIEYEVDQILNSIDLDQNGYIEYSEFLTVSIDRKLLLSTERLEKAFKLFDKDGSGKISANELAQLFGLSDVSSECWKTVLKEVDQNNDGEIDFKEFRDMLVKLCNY
Structure (SMILES),growth inhibition [1],inhibition [2],inhibition [3] [%],growth inhibition [4],outcome [5],outcome [6],outcome [7],outcome [8]
O=C(/C=C/c1ccc(Cl)c(Cl)c1)NCCCCCN1CCCC(CNC(=O)Nc2ccc(C(F)(F)F)cc2)C1 (stereo not given),7%,27%,-9,100% (active),inactive,inactive,inactive,inactive
NC(N)=Nc1nc(-c2cccc(NC(=O)C(F)(F)F)c2)cs1,24%,-4%,-2,94% (active),inactive,inactive,inactive,inactive
CC(C)CNC(=S)N1CCCN(c2nc3ccc(Cl)cc3s2)CC1,11%,28%,-3,95% (active),inactive,inactive,inactive,inactive
c1ccc2c3c(ccc2c1)Sc1c(ccc2ccccc12)N3,31%,-7%,0,92% (active),inactive,inactive,inactive,inactive
COc1ccc(C(=O)C2CCN(CCCCNC(=O)c3ccc(NC(=O)c4cc(Cl)cc(Cl)c4)cc3)CC2)cc1,84% (active),35%,5,100% (active),inactive,inactive,inactive,inactive
Cc1onc(-c2ccccc2)c1C(=O)Nc1nc(-c2ccccn2)nc2ccsc12,78% (active),23%,-4,97% (active),inactive,inactive,inactive,inactive
COc1cccc(CNC(=O)c2ccnc(-c3cccc(CN(C)C4CCN(C)CC4)c3)c2)c1,46%,19%,-1,100% (active),inactive,inactive,inactive,inactive
COc1ccc(CCN2CC[C@H](Nc3nc(-c4ccc(F)c(F)c4)nc4ccccc34)C2)cc1S(N)(=O)=O,64% (active),18%,-8,99% (active),inactive,inactive,inactive,inactive
COc1cc(N(Cc2ccccc2C)S(=O)(=O)Cc2ccccc2[N+](=O)[O-])c(OC)cc1Cl,44%,16%,-2,94% (active),inactive,inactive,inactive,inactive
COc1ccc(CN2CCC(N3CC(c4ccccc4)(c4ccccc4)OCC3=O)C2)c(O)c1 (stereo not given),27%,10%,3,96% (active),inactive,inactive,inactive,inactive
Oc1ccc2[nH]cc(C3CCN(CCCCCCCCCN4CCC(c5c[nH]c6ccc(O)cc56)CC4)CC3)c2c1,2%,22%,-5,101% (active),inactive,inactive,inactive,inactive
CN(C)CCNCc1cccc(-c2ccc3c(Nc4cc(O)c(Cl)cc4F)ccnc3c2)c1,59% (active),6%,3,99% (active),inactive,inactive,inactive,inactive
COCCN(CCOC)c1ncc(-c2ccsc2)c(-c2nc(C)c(C)s2)n1,63% (active),1%,5,96% (active),inactive,inactive,inactive,inactive
COc1ccc2nc(N(CCCn3ccnc3)C(=O)C=Cc3cccs3)sc2c1,26%,8%,-3,92% (active),inactive,inactive,inactive,inactive
CCCOc1cc(OCCC)cc(-c2ccc(C(=O)Nc3ccc4ccc(C)nc4c3)c(=O)[nH]2)c1,76% (active),11%,5,101% (active),inactive,inactive,inactive,inactive
CN1CCC(NCc2ccc(-c3cccc(-c4nc5ccccc5[nH]4)c3)cc2)CC1,96% (active),50% (active),-5,100% (active),inactive,inactive,inactive,inactive
CCCCCCN1CCC(NCc2cccc(-n3ccnc3)c2)CC1,101% (active),3%,5,103% (active),inactive,inactive,inactive,inactive
CCN1CCC(NCc2ccc(-c3ccc(Cl)cc3)cc2)CC1,33%,25%,-2,100% (active),inactive,inactive,inactive,inactive
NCCc1cccc(-c2cnc3[nH]cc(-c4ccc(C(=O)O)cc4)c3c2)c1,98% (active),4%,-2,99% (active),inactive,inactive,inactive,inactive
O=C(Nc1cccc(-c2csc(-c3nc4ccccc4[nH]3)c2)c1)c1cc(=O)c2ccccc2[nH]1,39%,41%,-2,98% (active),inactive,inactive,inactive,inactive

Structure (SMILES),growth inhibition [1],inhibition [2],inhibition [3] [%],growth inhibition [4],outcome [5],outcome [6],outcome [7],outcome [8]
CC1(CCc2ccccc2)N=C(N)N(Cc2ccccc2)C(=O)C1c1ccc(Cl)c(Cl)c1 (stereo not given),96% (active),100% (active),-4,97% (active),inactive,inactive,inactive,inactive
Cc1cc(F)ccc1-c1nc(NCCCNCCc2ccccc2)nc2c1ccc(=O)n2-c1c(F)cccc1F,100% (active),36%,-6,100% (active),inactive,inactive,inactive,inactive
COc1ccc2nccc([C@@H](O)CN3CCC(NCc4ccc5scnc5c4)CC3)c2c1,93% (active),17%,-1,101% (active),inactive,inactive,inactive,inactive
Oc1cc(Nc2ccnc3ccc(I)cc23)c(F)cc1Cl,13%,20%,0,95% (active),inactive,inactive,inactive,inactive
Cc1cc(-c2ccc3c(c2)CCN(CCC2CCC(NC(=O)/C=C/c4ccc(F)cc4)CC2)CC3)on1 (stereo not given),47%,29%,-4,98% (active),inactive,inactive,inactive,inactive
CC(C)(C)c1ccc(C(=O)Nc2ccc(NC(=O)c3ccc([N+](=O)[O-])o3)cc2)cc1,4%,-2%,2,81% (active),inactive,inactive,inactive,inactive
FC(F)(F)c1ccc2nc(-c3ccc(-c4cccc(CNCC5CCCO5)c4)cc3)[nH]c2c1 (stereo not given),100% (active),36%,-5,101% (active),inactive,inactive,inactive,inactive
N=C(N)c1ccc(-c2cc3ccc(C(=N)N)cc3[nH]2)cc1,99% (active),18%,-2,99% (active),inactive,inactive,inactive,inactive
Cc1ccc(CN2CCCN(Cc3cccc(NC(=O)c4ccc(Cl)c(Cl)c4)c3)CC2)cc1,18%,32%,-1,96% (active),inactive,inactive,inactive,inactive
CCN1CCC(N(Cc2ccc(-c3ccc(C(F)(F)F)cc3)cc2)C(=O)Cn2c(CCc3cccc(F)c3F)cc(=O)c3c2CCCC3)CC1,96% (active),55% (active),0,100% (active),inactive,inactive,inactive,inactive
CCn1c(-c2nc(-c3ccc4c(c3)OCO4)cnc2N)nc2cnccc21,98% (active),94% (active),-7,100% (active),inactive,inactive,inactive,inactive
Cc1cc(Nc2cccc(C(F)(F)F)c2)nc(Nc2cccc(C(F)(F)F)c2)n1,73% (active),-1%,-3,100% (active),inactive,inactive,inactive,inactive
O=C(CNC(=O)c1ccc(O)cc1)Nc1cccc(-c2cccc(-c3nc4ccc(C(F)(F)F)cc4[nH]3)c2)c1,28%,63% (active),5,96% (active),inactive,inactive,inactive,inactive
CC(C)c1ccc(CN(C)CCCCNC(=O)c2ccc(NC(=O)c3ccc(Cl)cc3)cc2)cc1,0%,17%,0,92% (active),inactive,inactive,inactive,inactive
CC(O)c1cccc(-c2ccc(Nc3ccnc4cc(-c5nccs5)ccc34)cc2)c1 (stereo not given),69% (active),31%,-1,91% (active),inactive,inactive,inactive,inactive
CC(Cc1ccc(COc2ccc(CC(CO)NCCc3cccc(Cl)c3)cc2)cc1)NCCc1cccc(Cl)c1 (stereo not given),86% (active),99% (active),5,101% (active),inactive,inactive,inactive,inactive
O=C(NCCN1CCOCC1)c1ccc(CNC(=O)c2ccc(O)c(-c3ccc(Cl)c(Cl)c3)c2)cc1,55% (active),3%,-1,87% (active),inactive,inactive,inactive,inactive
CN1CCN(CCCSc2ccc3c(c2)ncn3-c2cc(OCc3ccccc3C(F)(F)F)c(C(N)=O)s2)CC1,86% (active),28%,8,101% (active),inactive,inactive,inactive,inactive
NC(N)=NC(=O)Nc1cc(Cl)c(Br)c(Cl)c1,101% (active),6%,4,101% (active),inactive,inactive,inactive,inactive
O=c1cc(NCCCNC2CCc3c(Cl)cc(Cl)cc32)[nH]c2ccccc12 (stereo not given),29%,3%,0,100% (active),inactive,inactive,inactive,inactive
